Screen size: about 320,000 compounds; about 1,900 (0.59%) were called active. Rule as the data show it: active = inhibition mostly above about 10% (no sharp cut-off); inactive = mostly below about 6.7%. What follows is part of a selection rich in actives, with near analogues and random picks from the rest.

Chain of Protein LANA1 (Human herpesvirus 8 type P (isolate GK18)) (Q9QR71 whole entry, looked up): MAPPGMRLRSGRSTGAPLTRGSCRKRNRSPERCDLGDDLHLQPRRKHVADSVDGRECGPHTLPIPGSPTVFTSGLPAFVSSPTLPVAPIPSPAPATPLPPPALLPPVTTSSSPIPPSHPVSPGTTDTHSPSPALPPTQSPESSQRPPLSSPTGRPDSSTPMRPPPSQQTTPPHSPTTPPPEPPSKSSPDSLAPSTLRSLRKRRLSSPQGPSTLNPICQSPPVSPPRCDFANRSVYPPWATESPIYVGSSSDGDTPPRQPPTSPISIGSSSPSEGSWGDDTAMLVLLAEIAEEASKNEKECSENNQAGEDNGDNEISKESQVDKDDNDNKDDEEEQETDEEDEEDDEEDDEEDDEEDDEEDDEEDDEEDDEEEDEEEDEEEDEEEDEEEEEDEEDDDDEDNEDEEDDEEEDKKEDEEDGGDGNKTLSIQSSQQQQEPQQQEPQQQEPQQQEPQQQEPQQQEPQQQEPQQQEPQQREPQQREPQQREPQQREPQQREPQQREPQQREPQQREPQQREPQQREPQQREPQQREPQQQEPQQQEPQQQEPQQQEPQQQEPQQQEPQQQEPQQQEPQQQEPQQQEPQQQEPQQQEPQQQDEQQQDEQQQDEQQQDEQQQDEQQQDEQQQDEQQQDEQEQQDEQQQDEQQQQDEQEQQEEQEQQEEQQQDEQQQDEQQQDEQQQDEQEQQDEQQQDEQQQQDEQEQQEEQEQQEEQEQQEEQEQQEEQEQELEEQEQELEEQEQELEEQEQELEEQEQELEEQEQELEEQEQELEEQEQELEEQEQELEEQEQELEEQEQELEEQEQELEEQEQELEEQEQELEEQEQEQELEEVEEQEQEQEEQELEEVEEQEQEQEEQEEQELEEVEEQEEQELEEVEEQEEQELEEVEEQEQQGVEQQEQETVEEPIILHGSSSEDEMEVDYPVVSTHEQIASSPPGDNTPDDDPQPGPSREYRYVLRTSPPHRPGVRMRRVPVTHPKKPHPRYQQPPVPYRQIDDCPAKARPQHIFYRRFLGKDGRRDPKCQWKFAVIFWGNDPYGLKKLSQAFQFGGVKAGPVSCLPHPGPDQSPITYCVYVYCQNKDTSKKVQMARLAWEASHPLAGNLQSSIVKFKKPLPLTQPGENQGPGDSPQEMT

The experiment concerns the target Protein LANA1 (Human herpesvirus 8 type P (isolate GK18)) (UniProt Q9QR71). In words: blockers of LANA interaction with H2A/H2B – biochemical, FP readout, HTS, primary screen (AID 2629). Conditions: cell-free LANA-H2A/H2B peptide, fluorescence polarization, stronger effect = higher value, concentration not given here.
On to `CCOC(=O)c1nc(C)n(-c2ccc(Cl)cc2Cl)n1`, for which the inhibition (as a rule, the drop in the measured response relative to a control, in per cent) was -1.22% (inactive).
To `COC(=O)c1cnc(Nc2cc(C)ccc2OC)c2ccccc12` belongs -2.27% (inactive).
To `O=S(=O)(Nc1cc(Cl)ccc1N1CCOCC1)c1ccccc1Cl` belongs 16.7% (active); to `O=C(Nc1cccnc1)c1ccc(Cl)c([N+](=O)[O-])c1`, -2.67% (inactive).
The same measure for `COc1ccc(C(=O)NC2CC2)cc1OC1CCN(C/C=C/c2ccccc2)CC1`: 5.63% (inactive); for `COc1ccccc1C(=O)N1CCNC(=O)C1CC(=O)Nc1ccc(Cl)cc1` (stereo not drawn): -4.24% (inactive).
`COc1ccc(C(=O)NC(C)c2nccs2)cc1OC1CCN(C(C)C)CC1` (stereo not drawn): the inhibition was 4.31% (inactive).
The same measure for `O=C1CN(c2nc(-c3ccccc3)c3cc(Br)ccc3n2)c2ccccc2N1`: -7.77% (inactive); for `O=C(Cc1ccc(-c2ccccc2)cc1)NC(c1ccccc1)c1ccccc1`: 3.99% (inactive); for `CN(CC(=O)Nc1c(Cl)cccc1Cl)C(=O)c1ccncc1`: 111% (active).
To `CC(C)NC(=O)Nc1cccc2c1O[C@@H](CN(C)S(=O)(=O)c1ccc(F)cc1)[C@@H](C)CN([C@H](C)CO)C2=O` belongs -0.984% (inactive); to `O=C(Nc1ccc(Br)cc1)C1CCC(=O)N1Cc1ccccc1Cl` (stereo not drawn), 1.59% (inactive).
To `CC1(C(=O)O)CCC(C(=O)Nc2ccc(Cl)c(Cl)c2)C1(C)C` (stereo not drawn) belongs -7.06% (inactive).
Regarding `O=C(CN1CCCC1)Nc1sc2c(c1C(=O)Nc1ccccc1)CCCC2`, the inhibition was -9.6% (inactive).
To `O=C(CN1CCN(c2cccc(Cl)c2)CC1)Nc1ccc(S(=O)(=O)N2CCOCC2)cc1` belongs 145% (active).
The same measure for `O=C(Nc1ccncc1)c1ccc(Cl)c([N+](=O)[O-])c1`: -1.98% (inactive); for `CCOc1cc(C2C(C(=O)c3ccco3)=C(O)C(=O)N2Cc2ccccc2)ccc1O` (stereo not drawn): 2.24% (inactive).
In the case of `CC(O)c1ccc(OCCN(C)c2ccccn2)cc1` (stereo not drawn), the inhibition is 0.184% (inactive).
Take `CSCCC(NC(=O)c1ccccc1)C(=O)N1CCCCCCC1` (stereo not drawn): the inhibition is 3.36% (inactive).
The same measure for `CCC(=O)N(C)C(c1ccccc1Cl)c1nnnn1-c1c(C)cccc1C` (stereo not drawn): -0.0342% (inactive); for `CSc1nnc(-c2ccc(C(F)(F)F)cn2)o1`: 12.3% (active).
To `CS(=O)(=O)N1CCN(CC(=O)NC2CCCC2)CC1` belongs 3.66% (inactive).
To `Nc1ncc(CN2CCCC(C(=O)Nc3ccc(-c4ccco4)cc3)C2)cn1` (stereo not drawn) belongs 3.49% (inactive); to `CCCCCCCCCCOC(=O)Cn1c(COc2cccc(OC)c2)[n+](C)c2ccccc21`, 6.12% (inactive).
Take `COc1ccc2oc(=N)c(C(=O)Nc3ccc(Br)cc3)cc2c1`: the inhibition is 1.77% (inactive).
The same measure for `Cc1ccc(N(C(=O)Cc2cccs2)C2C=CS(=O)(=O)C2)cc1Cl` (stereo not drawn): 0.0691% (inactive).
The same measure for `O=C(C1CCN(S(=O)(=O)Cc2ccccc2)CC1)N1CCCc2ccccc21`: 1.2% (inactive); for `CCOC(=O)N1CCN(CCC(=O)Nc2cc(OC)ccc2OC)CC1`: -0.496% (inactive).
Take `OC1CSc2nc3ccccc3n2C1` (stereo not drawn): the inhibition was 0.181% (inactive).
To `CCN1C(=O)C(=O)N(CC(=O)Nc2cc(C)ccc2C)C1=O` belongs 65.4% (active); to `O=C(c1ccccc1)c1cccn1CC(=O)N1CCN(c2ccc(F)cc2)CC1`, 5.58% (inactive).
The same measure for `Cc1noc(C)c1COc1ccccc1C(=O)N(C)CC(=O)Nc1cccc(F)c1`: 0.0499% (inactive); for `COc1cc(NC(=O)COC(=O)CSc2ccc3ccccc3c2)c(C)cc1[N+](=O)[O-]`: 10.3% (active).
To `N/C(=N\c1nc2ccccc2o1)NC(=O)C(Cc1ccccc1)N1C(=O)c2ccccc2C1=O` (stereo not drawn) belongs -0.102% (inactive).
`COc1cc(C(=O)Nc2ncccc2C)ccc1OCC(=O)N1CCOCC1`: the inhibition was -0.868% (inactive).
To `COc1c(Br)cc2c(C)c(C(=O)N3CCOCC3)oc2c1Br` belongs -7.01% (inactive); to `CC(=O)c1nnn(-c2ccc(Cl)cc2C#N)c1C`, 10.1% (active); to `FC(F)(F)c1cnc(Oc2ccccc2-c2nnc(-c3ccc(Cl)cc3)o2)c(Cl)c1`, 0.331% (inactive).
`COc1ccc(C2C(C(C)=O)=C(O)C(=O)N2Cc2cccnc2)cc1` (stereo not drawn): the inhibition is 0.519% (inactive).
The same measure for `Cc1noc(C)c1S(=O)(=O)N(C)C[C@H]1Oc2ccc(NC(=O)C3CC3)cc2C(=O)N([C@H](C)CO)C[C@@H]1C`: 3.05% (inactive).
As to `O=C(O)Cc1ccc(-c2ccccc2)cc1`, the inhibition is 54.5% (active).
Turning to `CN(CC(=O)Nc1ccc(F)c(F)c1F)C(=O)Cn1cnc2c1c(=O)n(C)c(=O)n2C`, the inhibition is 1.35% (inactive).
In the case of `O=C(CSc1nc2ccccc2c(=O)n1-c1ccc(F)cc1)NC1CC1`, the inhibition was 0.0498% (inactive).
Regarding `CCOC(=O)N1CCN(CC(=O)Nc2ccc(F)cc2)CC1`, the inhibition is -4.74% (inactive).
The same measure for `CC(=O)Nc1ccc(S(=O)(=O)NC2(C(F)(F)F)C(=O)Nc3c2c(=O)[nH]c(=O)n3Cc2ccccc2)cc1` (stereo not drawn): -2.71% (inactive); for `O=C(Cc1ccccc1)NC(=S)Nc1ccc(N2CCCCC2)cc1`: 2.3% (inactive); for `C/C(CC(=O)Nc1cccc(F)c1)=N\NC(=O)C(=O)NC1CCCCC1`: 15.3% (active).
To `CCOCCCn1c(SCC(=O)Nc2cc(OC)ccc2OC)nc2ccccc2c1=O` belongs 3.49% (inactive); to `O=C(NNC(=O)c1cnccc1C(F)(F)F)c1ccc(Cl)cc1`, 1.78% (inactive); to `CC(C)Cn1c(N)c(C(=O)COC(=O)C2CCCN2C(=O)c2cccs2)c(=O)n(C)c1=O` (stereo not drawn), 18.2% (active).
`CCCCc1cc2c(s1)CCCC/C2=N/O`: the inhibition is -0.97% (inactive).
To `CC(C)(C)c1ccc(C(=O)NCc2nnc(SCC(=O)N3CCCc4ccccc43)n2-c2ccccc2)cc1` belongs 2.13% (inactive); to `CCN(CC(=O)NCc1cccs1)C(=O)/C=C/c1ccc(C)cc1`, -0.65% (inactive); to `CCn1cc(C(=O)NCCCN2CCCCCC2)c(=O)c2cc(S(=O)(=O)N3CCc4ccccc4C3)ccc21`, 1.1% (inactive).
To `C[C@@H](C(=O)Nc1ccc2ccccc2c1)[C@@H]1C[C@@]1(C)[C@@H](NC(=O)c1cccnc1)c1ccccc1` belongs 1.66% (inactive); to `O=C1COc2ccc(C(=O)COC(=O)C3CC(O)CN3S(=O)(=O)c3ccc(Cl)cc3)cc2N1` (stereo not drawn), -4.73% (inactive).
On to `CC(C)c1ccc(Nc2nnc(SCC(=O)c3nnc(-c4ccccc4)o3)s2)cc1`, for which the inhibition is -16.3% (inactive).
To `O=C(COc1ccc(Cl)cc1)NCCSc1ccccc1` belongs -4.08% (inactive).
Turning to `COc1ccc(S(=O)(=O)N(C)C[C@H]2Oc3c(NC(=O)Nc4ccc5c(c4)OCO5)cccc3C(=O)N([C@H](C)CO)C[C@@H]2C)cc1`, the inhibition was 16.9% (active).
The same measure for `COc1ccccc1Oc1ccc(S(=O)(=O)Nc2cccnc2)cc1`: 2.24% (inactive); for `COc1ccc(C(=O)NC2CC2)cc1OC1CCN(Cc2cnn(C)c2)CC1`: 2.53% (inactive); for `COc1ccc(C(=O)NC(=S)N2CCCCC2c2cccnc2)cc1OC` (stereo not drawn): -0.0544% (inactive).
`Cc1cc(=O)n2nc(N3CCCC(C(=O)N4CCN(C)CC4)C3)sc2n1` (stereo not drawn): the inhibition was 0.763% (inactive).
As for `CSCC(NS(=O)(=O)c1ccc(C)cc1)C(=O)O` (stereo not drawn), the inhibition is 4.08% (inactive).
Turning to `CCOc1ccc(CCNC(=O)Nc2ccccc2)cc1OCC`, the inhibition is -1.38% (inactive).
To `O=C(CN1C(=O)NC2(CCCC2)C1=O)Nc1cc(C(F)(F)F)ccc1N1CCOCC1` belongs -2.08% (inactive); to `CCn1c(SCC(=O)NC2CCCC2)nnc1-c1ccoc1C`, -2.52% (inactive); to `CCc1nnc(NC(=O)[C@@H](NC(=O)c2cccc(C)c2)C(C)C)s1`, 1.78% (inactive).
The same measure for `Cc1cc2nc3c(=O)n(Cc4ccccc4)c(=O)[nH]c3nc2cc1N`: 27.2% (active); for `COc1cc(NC(=O)c2[nH]cnc2C(N)=O)cc(C(=O)Nc2cccc(C(F)(F)F)c2)c1`: -1.33% (inactive); for `CCOC(=O)c1cc2cc3ccccc3cc2oc1=O`: 16.8% (active).
As to `CN(c1ccccc1)S(=O)(=O)c1ccc(Cl)c(C(=O)OCC(N)=O)c1`, the inhibition was -3.79% (inactive).
Take `CC(C(=O)N1CCc2ccccc21)N(C)CC(=O)Nc1ccc(F)cc1` (stereo not drawn): the inhibition is 4.45% (inactive).
The same measure for `COc1ccc(C(=O)n2nc(C)c(Br)c2C)cc1OC`: 2.73% (inactive); for `CC1Cc2ccccc2N1C(=O)CSc1nnc(-c2ccc(S(=O)(=O)N3CCCC3)cc2)n1C` (stereo not drawn): 14.5% (active); for `COc1cc(NC(=O)COC(=O)c2cnc(C)cn2)c(C)cc1[N+](=O)[O-]`: 0.629% (inactive).
The same measure for `Cc1cc(C)cc(Oc2nc3c(C)cccn3c(=O)c2/C=C(\C#N)C(=O)NC2CCS(=O)(=O)C2)c1` (stereo not drawn): 18.8% (active); for `CC(C)COC(=O)n1c(=O)oc2ccc(S(=O)(=O)N3CCCCC3)cc21`: 2.24% (inactive).
To `COc1ccc(C(=O)COC(=O)C(O)c2ccccc2)c(OC)c1` (stereo not drawn) belongs -6.19% (inactive); to `CC(=O)NCC(=O)N1CCCC(C(=O)c2ccc3c4c(cccc24)CC3)C1` (stereo not drawn), -1.06% (inactive).
`Cc1ccc(CCN2CC(C(=O)NCCc3ccccc3)CC2=O)cc1` (stereo not drawn): the inhibition is 18.8% (inactive).
To `CC(C)C1N=C2c3ccccc3N=C(SCC(=O)c3ccc(O)c(O)c3)N2C1=O` (stereo not drawn) belongs 13.1% (active).
To `COC(=O)C(C)n1cnc2c(nnn2-c2ccc(F)cc2)c1=O` (stereo not drawn) belongs -1.75% (inactive); to `O=C(OCC(=O)N1CCOCC1)c1ccc2ccccc2c1`, -0.101% (inactive); to `Cc1noc(C)c1COc1ccc(C(=O)NCCOc2ccccc2)cc1`, 2.1% (inactive).
To `COCCCNC(=O)Cc1ccc(-n2c(C)nc3cccnc32)cc1` belongs -0.715% (inactive); to `CCCCNC(=O)OCCSCCS(=O)(=O)c1ccc(Cl)cc1`, -3.62% (inactive).
In the case of `COc1ccc(-c2nc(N)sc2C2(O)C(=O)Nc3c(Br)cc(F)cc32)cc1OC` (stereo not drawn), the inhibition is -10.7% (inactive).
For `C=CCC[C@H](Cc1ccc(F)cc1)C(=O)OC[C@@H](Cc1c[nH]c2ccccc12)NC(=O)[C@H](CC=C)CC(=O)N[C@H](CO)Cc1ccccc1`, the inhibition was 145% (active).
As to `CC1=C(C(=O)OCc2ccccc2)C(c2ccco2)n2ncnc2N1` (stereo not drawn), the inhibition is -3.53% (inactive).
In the case of `CC(C)(C)C1CCC(C(=O)NCC(c2cccs2)N2CCOCC2)CC1` (stereo not drawn), the inhibition is -3% (inactive).
To `O=C(CN1C(=O)CCC1=O)Nc1ccc(S(=O)(=O)N2CCOCC2)cc1` belongs 1.75% (inactive); to `CC(=O)Nc1cccc(-c2nc3ccccc3s2)c1C`, 55.2% (active).

These data come from PubChem BioAssay AID2629 (Broad Institute, 2010).
